HT1080 IDH1KD tx = HT-1080 IDH1 knockdown cell toxicity (counter line); HT-1080 IDH1 knockdown viability, ATP luminescence, 48 h; Potency, µM (highest dose often 46.1 µM), for inactives: at the highest dose activity, negative = toxicity, usual class: cytotoxic; actives 2% (n = 360,000); AID 686971;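 further: potency means the concentration at half of the fitted maximal effect; 0% = DMSO wells and -100% = cell-free medium wells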
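IDH1KD HT-1080 cells, 750/well, RPMI + 5% FBS; compound pinned after 2 h settling; 48 h, 37 °C; CellTiter-Glo luminescence; % activity normalised to DMSO and no-cell wells; curves fitted, classed by r2 and efficacy.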
IL-1B inflam inh = inhibitors of inflammasome signaling (IL-1 beta secretion); actives 4.7% (n = 360,000); activity change, % at 57.5 µM; THP-1 LPS/ATP IL-1B secretion, AlphaLISA, 16 h; stronger effect = lower value; AID 743279; in the data active means activity change below about -50%; inconclusive means mostly about -30% to -49%
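THP-1 cells pretreated 1 hr with compounds (up to 57.5 uM final), then stimulated with LPS (250 ng/mL final) plus ATP (1.25 mM final); secreted IL-1B measured by AlphaLISA after 16 hr, decreased signal indicating inhibition.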
TDP1 cell noCPT = qHTS for Inhibitors of human tyrosyl-DNA phosphodiesterase 1 (TDP1): qHTS in cells in absence of CPT; Potency, µM (series often up to 46.2 µM), for the others: top-dose activity change, negative = growth inhibition, most hits filed as inhibitors; DT40 Tdp1-/- hTDP1 cells, no CPT, ATP luminescence, 48 h; AID 686978, 2013; actives 15% (n = 420,000); further: potency means the concentration at half of the fitted maximal effect; nearly all actives have a fitted effect of over 55% in size
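Growth kinetics read by CellTiter-Glo luminescence after ≥48 hr at 37 °C. Cells: DT40 Tdp1-/- stably carrying human TDP1, 400 per well, compound exposure in the absence of CPT (DMSO vehicle).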
DT40 TDP1 CPT = DT40-hTDP1 cell growth loss with CPT. chicken DT40 Tdp1-/-;hTDP1 cells + 20 nM CPT, ATP luminescence, 48 h. Potency, µM (doses to about 46.2 µM), inactives show at the highest dose activity change, negative = growth inhibition, usual class: inhibitors. AID 686979. actives 12% (n = 420,000); further: potency means the concentration at half of the fitted maximal effect; nearly all actives have a fitted effect of over 55% in size
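Chicken DT40 Tdp1-/- cells stably complemented with human TDP1 were seeded at 400 cells/well in medium containing 20 nM camptothecin, exposed to pin-transferred compounds, and grown at 37 °C for at least 48 hr. Viability was read as ATP luminescence.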
ALOX12 inh = blocks human arachidonate 12S-lipoxygenase | P18054 | purified 12hLO, xylenol orange hydroperoxide absorbance | Potency, µM (doses to about 108 µM), for inactives: top-dose activity change, negative = inhibition, usual class: inhibitors | actives 1.1% (n = 580,000); further: potency means the concentration at half of the fitted maximal effect
Target sequence (P18054 whole entry, looked up): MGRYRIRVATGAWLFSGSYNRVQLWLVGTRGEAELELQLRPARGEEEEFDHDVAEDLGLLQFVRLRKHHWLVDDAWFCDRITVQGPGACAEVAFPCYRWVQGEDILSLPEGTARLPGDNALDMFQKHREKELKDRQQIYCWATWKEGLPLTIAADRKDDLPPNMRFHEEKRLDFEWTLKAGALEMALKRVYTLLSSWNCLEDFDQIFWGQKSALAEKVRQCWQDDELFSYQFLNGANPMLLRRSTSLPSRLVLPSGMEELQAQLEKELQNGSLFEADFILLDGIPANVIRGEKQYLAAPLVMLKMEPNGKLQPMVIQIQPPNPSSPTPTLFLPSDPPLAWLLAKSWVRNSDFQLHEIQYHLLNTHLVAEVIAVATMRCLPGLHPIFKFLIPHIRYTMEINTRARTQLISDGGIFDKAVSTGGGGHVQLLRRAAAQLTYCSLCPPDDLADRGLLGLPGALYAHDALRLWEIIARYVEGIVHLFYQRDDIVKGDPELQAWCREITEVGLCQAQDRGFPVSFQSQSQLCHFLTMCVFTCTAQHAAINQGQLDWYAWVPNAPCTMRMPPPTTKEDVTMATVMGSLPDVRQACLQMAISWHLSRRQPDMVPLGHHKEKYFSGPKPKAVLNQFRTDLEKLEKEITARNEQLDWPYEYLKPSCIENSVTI
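Hydroperoxide product was detected by ferrous iron/xylenol orange as the 573 to 405 nm absorbance ratio. Arachidonic acid at 40 uM (final) was turned over for 30 min at room temperature by 150 nM human 12hLO, pH 7.0 Hepes buffer, after 15 min compound preincubation.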
HT1080NT lethal = kills 2HG-producing HT-1080-NT fibrosarcoma cells; HT-1080-NT fibrosarcoma viability, CellTiter-Glo ATP luminescence, 48 h; Potency, µM (highest dose often 46.1 µM), for the others: top-dose activity, negative = less viability, actives largely listed as cytotoxic; actives 1.6% (n = 360,000);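 further: NT is the 2HG producing partner of a matched IDH1 knockdown line; potency means the concentration at half of the fitted maximal effect; 0% = DMSO-treated cells and -100% = media-only wells without cells; nearly all actives have a fitted effect of over 55% in size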
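Viability by CellTiter-Glo luminescence after 48 h compound exposure at 37C of HT-1080-NT cells (750/well, RPMI, 5% FBS). % activity scaled between DMSO wells and medium-only wells, then curve-fitted and categorized by curve class.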
Active calls of the source: *; u = inconclusive; x = no result shown; ! = a repeat was not active; [ ] = another dose, or the depositor's remark. Many of the other results were omitted from the sample, so hits are more common in it than they were. Unless noted, the call rests on the fitted dose curve; in most records, active means well fitted curve in the direction sought with a large enough effect; inconclusive means small, poorly fitted or top-dose-only effect, or another doubt; inactive means no such curve, though single readings can be large; an effect the other way counts as inactive or inconclusive. Unless noted, on the % scale 0 is the no-effect control and ±100 the full control effect.

SMILES | HT1080 IDH1KD tx | IL-1B inflam inh | TDP1 cell noCPT | DT40 TDP1 CPT | ALOX12 inh | HT1080NT lethal
CCn1cc(C2=NC(c3ccccc3)CO2)c2ccccc21 (stereo not given) | -3.8% | -24.2 | -17.9% | u | 1.5% | -2.8%
COC(=O)C(NC(=O)c1ccccc1)C(C)(C)SCc1ccccc1 (stereo not given) | 1.4% | 8.2 | 18.4µM* | u | u | -1.0%
Cc1noc(C)c1COc1ccccc1C(=O)N1CCN(S(=O)(=O)c2ccc(F)c(F)c2)CC1 | -4.4% | 12.3 | 0.9% | -19.2% | 4.4% | -5.1%
Cc1ccc(S(=O)(=O)N(C)C)cc1NC(=O)c1cc(-c2ccncc2)nc2ccccc12 | -1.8% | -10.4 | 4.11µM* | u | 0.0% | -2.4%
COc1ccccc1NC(=O)Cn1nc(N2CCN(c3cccc(Cl)c3)CC2)ccc1=O | x | x | x | x | 32.6% | x
Cc1ccc(NC(=S)NCc2ccc(Cl)cc2)c(C)c1 | -3.0% | -10.0 | u | u | 35.5µM* | -6.8%
COc1ccc2c(c1)CCN=C2C[C@H]1CN(C(=O)Cc2cccs2)CC[C@H]1CC(=O)O | x | x | x | x | -8.3%[176 µM] | x
Cc1ccc(NC(=O)Cn2c(-c3cncs3)nc3ccccc32)c(Br)c1 | x | x | u | u | -26.8% | x
CCC(=O)C1=C(c2ccccc2)N(C(=O)CC)n2c(nnc2-c2ccccc2)S1 | x | x | -20.1% | u | 3.0% | x
COc1cc2c(O)c3c(c(-c4ccc5c(c4)OCO5)c2cc1OC)C(=O)OC3 | 2.51µM* | -18.7 | 3.26µM* | 1.84µM* | u | 2.51µM*
CCOc1cc(C(=S)N2CCCCC2)ccc1OS(=O)(=O)c1ccc(Cl)cc1 | -6.2% | -8.2 | 23.1µM* | 16.4µM* | -20.5% | -24.8%
Cc1ccccc1-c1ncnn1-c1sc2c(c1C#N)CCCCC2 | x | x | -15.7% | -25.2% | u | x
O=C(COc1ccccc1)Nc1ccc(NC(=O)C2CC2)cc1C(F)(F)F | x | x | x | x | 0.4% | x
CCOC(=O)C1CCN(C(=O)c2ccc(S(=O)(=O)Nc3ccccc3Cl)cc2)CC1 | -11.8% | u | 11.6µM* | u | -2.7% | -5.6%
O=C(C1CCCCC1)N1C[C@H](O)[C@@H](n2cc(-c3ccc(F)cc3)nn2)C[C@@H]1c1ccccc1 | 12.9% | -23.8 | u | u | 7.0% | 14.7%
O=C(c1ccc(F)cc1Cl)N1CCC2(CC1)NC(=O)N(c1ccccc1Cl)N2 | x | x | x | x | 1.41µM* | x
Cc1ccc2c(c1)c(=O)c1ccccc1n2CCCC(=O)Nc1ccc(C)c(C)c1 | x | x | 23.1µM* | 23.1µM* | -26.5% | x
COc1ccccc1NC(=O)Nc1nc(CC(=O)NCc2cccnc2)cs1 | 4.2% | 3.9 | -14.1% | u | 12.0% | -0.9%
CCOC(=O)C1CCCCN1C(=O)CCc1c(C)nc2cc(-c3ccccc3)nn2c1C (stereo not given) | 11.4% | 37.6 | 4.11µM* | 3.66µM* | -2.8% | 12.7%
CN=c1scc(-c2cccs2)n1/N=C/c1ccccc1 | x | x | x | x | 13.8% | x
O=C(Nc1cnn(Cc2ccc(F)cc2)c1)C(c1ccccc1)c1ccccc1 | u | -6.3 | 20.6µM* | u | 0.0% | u
COC(=O)C1CC23C=CCN4CCC5(c6ccccc6NC15C2C)C43 (stereo not given) | 0.731µM* | 38.1 | 1.3µM* | 1.03µM* | u | 0.581µM*
CCOc1cccc(CNCc2ccco2)c1 | x | x | x | x | -4.2% | x
Cc1ccc(-n2c(SCC(=O)NCC3CCCO3)nc3ccccc3c2=O)cc1 (stereo not given) | 1.1% | -24.8 | -0.7% | u | 9.8% | -1.3%
Cc1ccc([N+](=O)[O-])cc1NC(=O)c1ccc(-c2ccccc2)cc1 | -1.1% | 5.4 | -8.2% | -0.4% | 0.0% | -2.4%
SMILES | HT1080 IDH1KD tx | IL-1B inflam inh | TDP1 cell noCPT | DT40 TDP1 CPT | ALOX12 inh | HT1080NT lethal
CC(C)CNC(=O)c1cccc(NC(=O)CCc2ccccc2)c1 | 0.0% | -10.7 | -6.1% | u | -29.2% | -3.4%
Cc1ccc(S(C)(=O)=O)cc1C(=O)NC1CCC(C)CC1 (stereo not given) | x | x | x | x | 12.2% | x
COc1ccc(C2c3ccc4ccccc4c3Oc3ncn(CCO)c(=N)c32)cc1OC (stereo not given) | -19.9% | u | 20.6µM* | 23.1µM* | x | -22.9%
COc1ccc(-c2noc(CCC(=O)NCCCN3CCN(c4ccccc4F)CC3)n2)cc1 | -9.3% | -23.3 | 16.4µM* | 23.1µM* | -2.3% | -1.2%
Cc1cc(C)c2nc(SCC(=O)NC(N)=O)cc(C)c2c1 | x | x | x | x | 14.2% | x
Cc1cc(OCCCCn2ccnc2)cc(C)c1Cl | u | -69.6* | 20.6µM* | 18.4µM* | -3.6% | -28.3%
NS(=O)(=O)c1ccc(-c2ccc(/C=N/Nc3ccc(C(=O)O)cc3)o2)cc1 | 0.0% | -4.5 | -1.0% | -17.2% | 22.7% | 0.8%
NS(=O)(=O)OCC(Cc1ccccc1)N1C(=O)c2ccccc2C1=O (stereo not given) | 3.3% | 13.7 | -20.7% | u | -2.7% | -2.5%
COC(=O)[C@@]12C[C@@H](CC(=O)NCc3cccc(C(F)(F)F)c3)C(=O)N(Cc3ccccc3)C1=CCC(C)(C)C2 | u | -78.1* | u | u | 1.4% | u

Compound activity deposited in PubChem by National Center for Advancing Translational Sciences (NCATS).
